In PubChem BioAssay (NCI) one finds growth inhibition data, which are given here for 39 molecules.

The panel holds about 79,000 compounds, 15% with a hit somewhere; the sample as a whole holds those more often. A number with no mark means an inactive call. Rule as the data show it: active = growth inhibition above about 70%; inactive = the rest.

The nature of this assay: NCI Yeast Anticancer Drug Screen. Data for the bub3 strain (AID 167). The following applies: S. cerevisiae bub3 mutant strain, at 50.0 µM, active compounds read high. In outline: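 Screening used yeast with an engineered genetic alteration affecting cell cycle control. Compound-exposed cultures were compared with vehicle cultures, and reduced growth was taken as inhibition.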
Take `CCOC(=O)CCc1c[nH]c2ccccc12`: the growth inhibition was 0.2%.

Regarding `CC(=O)Nc1nc(C)c(CC/C=C/c2ccc([N+](=O)[O-])cc2)c(=O)[nH]1`, the growth inhibition is -8.15%.

With `C=C1C(=O)OC2C=C(C)C3C(OC(=O)c4ccccc4)CC(C)(O)C3CC12` (centres undefined), the growth inhibition is -2.75%.

For `CCOc1nc(N)nc(C)c1N=Nc1ccc(O)cc1`, the growth inhibition was -2.4%.

On to `Nc1ccc(C(=O)N/C(=C\c2cccc([N+](=O)[O-])c2)c2nc3ccc(Cl)cc3[nH]2)cc1`, for which the growth inhibition is 1%.

For the molecule `O=C1c2ccccc2C(=O)N1/N=C\c1ccc(O)cc1`, the growth inhibition is 0.95%.

As to `CCOc1ccc(C(=O)OC(C)C)cc1`, the growth inhibition is -2.45%.

`CC1=NN(c2ccccc2)C(=O)C1=C1SCCCS1`: the growth inhibition is -4.9%.

As to `Clc1ccc2c(c1)N(C1CCCN(Cc3ccccc3)C1)c1ccccc1S2` (centres undefined), the growth inhibition was 43.7%.

Consider `COc1ccc(C(CC(=O)c2ccccc2)C(=O)c2ccc3c(c2)OCO3)cc1` (centres undefined), for which the growth inhibition is -0.3%.

In the case of `O=C(OC(=O)c1ccc(Cl)cc1)c1ccc(Cl)cc1`, the growth inhibition was -9.2%.

In the case of `CSC(=S)Nc1nc2ccc(Cl)cc2s1`, the growth inhibition is 17.7%.

In the case of `CCOc1nc(OCC)c2cnn(C)c2n1`, the growth inhibition was 7.55%.

Take `COc1ccc([N+](=O)[O-])c(OC)c1`: the growth inhibition is -23.4%.

On to `C/C(=N\NC(=O)c1ccncc1)c1ccc(Cl)cc1Cl`, for which the growth inhibition is 4.65%.

In the case of `COc1cc(-c2ccccc2)c(OC)cc1CCl`, the growth inhibition was 13.7%.

As for `CCOC(=O)C(=O)C(CCc1ccc2ccc3cccc4ccc1c2c34)C(=O)OCC` (centres undefined), the growth inhibition was 0.35%.

Turning to `O=c1[nH]c2ccccc2nc1/C=C(\O)c1ccc([N+](=O)[O-])cc1`, the growth inhibition is -22.4%.

Turning to `O=C(NCCO)c1ccc(Cl)cc1`, the growth inhibition was -32.4%.

As to `Cc1cc(N=Nc2ccccc2)c2cccnc2c1N`, the growth inhibition is -5.15%.

Turning to `CCCCNC(=O)C(C)S(=O)(=O)c1ccc(C)cc1` (centres undefined), the growth inhibition was -2%.

For `Cc1ccc(C(=O)c2cc3c([nH]c4ccccc43)c(C)c2C(=O)O)cc1`, the growth inhibition was 21.5%.

As to `CC(=O)N=Cc1ccccc1O`, the growth inhibition was -34.5%.

On to `O=C(Nc1ccccc1)c1cccc(F)c1`, for which the growth inhibition was -19.4%.

As to `O=C(O)CNC(=O)CNC(=O)CNC(=O)CNC(=O)CNC(=O)OCc1ccccc1`, the growth inhibition is -0.95%.

As for `CCn1c(O)c(C=Nc2ccccc2)s/c1=N/Nc1nc(C)cs1`, the growth inhibition was -26.7%.

For `CCCCC(=O)N/N=C/c1c[nH]c2ccc(Br)cc12`, the growth inhibition was 12.9%.

Consider `Cc1ccc(OCc2ccccc2)n[n+]1[O-]`, for which the growth inhibition was -9.7%.

For `Cc1cc(C)n(-c2ccc(Cl)nn2)n1`, the growth inhibition is 9%.

Consider `N/N=C/c1ccc2ccccc2n1`, for which the growth inhibition is 12.6%.

In the case of `COC(=O)CC(=O)/C(=C/C(C/C=C(\C(=O)CC(=O)OC)C(=O)OC)OC)C(=O)OC` (centres undefined), the growth inhibition was 3.85%.

`CC1(C)C2CC=C(CCO)C1C2` (centres undefined): the growth inhibition was 0.05%.

Regarding `CCCOC(C)OCCC#CCC(C)OC(=O)CC(Cl)(Cl)Cl` (centres undefined), the growth inhibition is -16.1%.

`Cc1cc(=NO)cc(C)n1O`: the growth inhibition is 3.55%.

For `CC(=O)Nc1nc(C)c(CC/C=C/c2ccc([N+](=O)[O-])cc2)c(Cl)n1`, the growth inhibition was 27.2%.

`COc1cc(/C=C2/C(=O)N(C(=O)c3ccc(Cl)cc3)N=C2C)cc(OC)c1OC`: the growth inhibition was 24.6%.

`CC(=O)NNc1nc(C)c(C(/C=C/c2ccc(/C=C/C(=N\NC(=O)c3ccncc3)c3sc(NNC(C)=O)nc3C)cc2)=N/NC(=O)c2ccncc2)s1`: the growth inhibition is 1.4%.

Take `COC(=O)NC(C(F)(F)F)(C(F)(F)F)P1(=O)OCCCO1`: the growth inhibition was 54%.

`CSc1ccc(C(=O)c2ccc(SC)cc2)cc1`: the growth inhibition is -4.25%.
